# ssDAF-12 act = activators of S. stercoralis DAF-12 nuclear receptor | HEK293 ssDAF-12/GRIP1 lit1-tk-luc reporter, luminescence; % of 3 µM dafachronic acid response | activation, % at 6.8 µM | 370,000 tested, 1% active;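 active = activation above the mean over all tested compounds plus 3 SD, cut at about 0.9% in these data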;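 note: 0% = DMSO-only wells and 100% = 3 µM delta7-dafachronic acid wells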
# hcDAF-12 act = H. contortus DAF-12 activation, primary screen | HEK293 hcDAF-12 lit1-tk-luc reporter, luminescence; 0% DMSO, 100% Δ7-dafachronic acid | activation, % at 6.8 µM | 370,000 tested, 1.4% active;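 active = activation above the mean of all tested compounds plus 3 SD, cut at about 5.5% in these data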;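 note: 100% = response to 3 µM Δ7-dafachronic acid high control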
# DAX1 inh-1 = inhibitors of DAX1 repression of SF-1 activated StAR promoter | 370,000 tested, 1.1% active | HEK293T StAR-luciferase reporter, SF-1/DAX-1 repression relief | inhibition, % at 6.8 µM;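 active = inhibition above the mean over all tested compounds plus 3 SD, cut at about 3.6% in these data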;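 note: 0% = DAX-1 cells with DMSO and 100% = cells lacking DAX-1 with DMSO; higher inhibition means more luminescence from relief of DAX-1 repression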
# hgDAF-12 ag = activates the H. glycines DAF-12 receptor ligand-binding domain | 370,000 tested, 1.8% active | activation, % at 6.8 µM | HEK293 GAL4-hgDAF12 UAS-luciferase reporter, agonist luminescence; normalized to butyrate control | AID 687014;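 active = activation above a cutoff set at the mean of all screened compounds plus 3 SD, cut at about 10% in these data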;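 note: 0% = DMSO wells and 100% = sodium butyrate wells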
# DAX1 inh-2 = inhibits human nuclear receptor DAX1. P51843. HEK293 Gal4-DAX1 luciferase reporter, luminescence. inhibition, % at 6.75 µM. 340,000 tested, 0.99% active;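 active = inhibition above the mean over all tested compounds plus 3 SD, cut at about 4.2% in these data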;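 note: 0% = DAX1-transfected cells with DMSO and 100% = empty-vector control cells with DMSO; inhibition shows as a rise in luminescence from relieved DAX1 repression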
# LXR ag = counter-screen for hcDAF-12 agonists: agonists of human LXR-beta | shares compounds with hcDAF-12 act | HEK293 Gal4-LXR tk-luc reporter, luminescence, 24 h; normalized: DMSO 0%, positive control 100% | activation, % at 6.8 µM | 3,400 tested, under 10 active | AID 743027;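 active = mean percent activation of the reporter above a cutoff set as the average over tested compounds plus their standard deviation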
# Target sequence (P55055 whole entry, looked up, the tested form may be a part): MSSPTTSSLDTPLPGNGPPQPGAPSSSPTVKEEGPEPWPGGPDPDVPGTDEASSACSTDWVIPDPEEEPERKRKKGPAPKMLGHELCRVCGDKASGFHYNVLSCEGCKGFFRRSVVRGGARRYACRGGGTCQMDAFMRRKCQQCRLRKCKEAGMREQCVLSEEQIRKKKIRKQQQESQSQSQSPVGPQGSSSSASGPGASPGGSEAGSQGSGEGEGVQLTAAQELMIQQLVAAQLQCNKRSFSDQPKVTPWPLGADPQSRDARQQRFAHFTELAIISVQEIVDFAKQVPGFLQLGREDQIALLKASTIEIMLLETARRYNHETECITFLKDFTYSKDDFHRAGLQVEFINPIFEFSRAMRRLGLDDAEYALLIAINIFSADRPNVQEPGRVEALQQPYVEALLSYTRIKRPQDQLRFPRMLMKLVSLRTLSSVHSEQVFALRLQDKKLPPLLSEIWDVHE
# hcDAF12 conf = hcDAF-12 agonism, confirmation assay; 3,400 tested, 61% active; activation, % at 6.8 µM; shares compounds with hcDAF-12 act; HEK293 hcDAF-12 lit1-tk-luc reporter, luminescence; % of Δ7-dafachronic acid response;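 active = mean activation across triplicate tests above the threshold derived from the earlier primary screen, cut at about 5.5% in these data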;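 note: 0% = DMSO only wells and 100% = 3 µM Δ7-dafachronic acid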
# hgDAF12 ag = confirmation of H. glycines DAF-12 agonists. activation, % at 6.8 µM. HEK293 GAL4-hgDAF12 luciferase reporter, agonist mode; percent of butyrate response. shares compounds with hgDAF-12 ag. 3,300 tested, 80% active;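 active = mean activation over triplicate wells above the hit cutoff derived from the earlier primary screen, cut at about 11% in these data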;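 note: 0% = DMSO low control and 100% = 2 mM sodium butyrate high control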
# LXRb DAF12 ctr = counter-screen for DAF-12 agonists: agonists of human LXR-beta; HEK293 Gal4-LXR luciferase reporter, 24 h; shares compounds with hgDAF-12 ag; activation, % at 6.8 µM; 3,300 tested, under 10 active;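 active = mean activation of the triplicate above a set limit carried over from the primary screen, none filed active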
# * hit, by the source's call; nt = no result shown. In the library only some 4.1% were active in any assay of this set; here they are far more common.
SMILES,ssDAF-12 act,hcDAF-12 act,DAX1 inh-1,hgDAF-12 ag,DAX1 inh-2,LXR ag,hcDAF12 conf,hgDAF12 ag,LXRb DAF12 ctr
Cc1c(C(C)(C)C)sc(=NC(=O)c2ccccc2O)n1C,0,6.9*,1,14*,2,2,14*,15*,1
COc1ccc2cc(C(=O)N3CCc4ccccc43)[nH]c2c1,1.6*,14*,3,19*,3,2,13*,24*,1
Cc1nnc(NC(=O)c2ccc(Br)cc2)s1,-1,0,0,1,1,nt,nt,nt,nt
O=[N+]([O-])c1ccc(NN=Cc2ccccc2)nc1,0,4,2,9,2,nt,nt,nt,nt
O=[N+]([O-])c1cc(-c2nc3nc4ccccc4nc3n2CCc2ccccc2)cc([N+](=O)[O-])c1,-1,-2,1,-4,-1,nt,nt,nt,nt
Cc1ccc(CSc2nnc(-c3ccncc3)n2C)cc1,-1,-2,0,-1,-2,nt,nt,nt,nt
c1ccc(-c2cccc(-c3ccccc3)n2)cc1,-2,-2,0,0,2,nt,nt,nt,nt
O=[N+]([O-])c1ccc(NN=Cc2cccc(O)c2)nc1,1,10*,1,18*,5.6*,1,4,21*,1
O=C(O)C1=C(C(=O)Nc2cc(C(F)(F)F)ccc2Cl)CCCC1,0,-1,0,1,0,nt,nt,nt,nt
O=C(O)CC(NNC(=O)c1ccccc1)C(=O)Nc1cccc([N+](=O)[O-])c1 (configuration not stated),-2,1,0,2,4,nt,nt,nt,nt
CN(C)c1ccc2nc3c(=O)[nH]c(=O)nc-3n(CC(O)C(O)C(O)CO)c2c1 (configuration not stated),0,-1,0,-3,-1,nt,nt,nt,nt
Cc1ccc(/C=C/c2ccc3cccc(O)c3n2)s1,1.5*,8.9*,1,18*,4,1,15*,16*,1
O=C(Nc1ccc2ccccc2n1)c1ccccc1Cl,0,7.2*,1,16*,3,2,5.7*,18*,1
COc1cccc(-c2cc(C(=O)NC3CCCCC3)no2)c1,-1,2,1,6,2,nt,nt,nt,nt
Clc1ccc(-c2nsc(N3CCOCC3)n2)c(Cl)c1,1,8.6*,2,16*,1,1,3,16*,1
Cc1nn(-c2nc3ccccc3s2)c(N)c1-c1ccccc1,0,15*,4.5*,19*,4,1,5,18*,1
O=C(NC1CCCCN(Cc2cccc(Cl)c2)C1=O)c1cccc([N+](=O)[O-])c1 (configuration not stated),-1,-2,1,-1,nt,nt,nt,nt,nt
Cc1cc(C)c2c(N)c(-c3nc4ccccc4[nH]3)sc2n1,2.6*,16*,3,13*,5.0*,0,10*,14*,0
O=C(NCc1ccco1)C1CC(c2ccc(C(F)(F)F)cc2)=NO1 (configuration not stated),-1,-1,0,1,1,nt,nt,nt,nt
COc1cc(OC)cc(C(=O)N2CCCc3ccccc32)c1,-1,0,0,0,1,nt,nt,nt,nt
O=C(Nc1ccc2c(c1)CCC2)c1cccc(F)c1,1,8.0*,4.4*,19*,1,1,5.7*,14*,1
O=C(Nc1ccc2[nH]c(=S)sc2c1)Nc1ccccc1F,1.7*,7.4*,2,15*,1,2,8.0*,20*,1
CN(C)c1ccc(Nc2nc(-c3cccnc3)cs2)cc1,1.3*,12*,2,18*,2,2,9.7*,23*,1
Cc1ccc(CNc2nc3ccccc3n2C)cc1,3.6*,16*,3,21*,3,2,16*,20*,1
COc1ccc(-c2cc3cccc(OC)c3oc2=O)cc1,0,7.3*,3,16*,-1,2,7.8*,24*,1
SMILES,ssDAF-12 act,hcDAF-12 act,DAX1 inh-1,hgDAF-12 ag,DAX1 inh-2,LXR ag,hcDAF12 conf,hgDAF12 ag,LXRb DAF12 ctr
Cc1cccc(C)c1NC(=O)C1(C)CN(S(C)(=O)=O)CC(=O)N1Cc1ccco1 (configuration not stated),-1,-2,0,-2,nt,nt,nt,nt,nt
Cc1ccc(N/C=C(/C#N)c2ccsc2)cc1C,1.5*,7.2*,2,15*,3,1,8.1*,22*,1
Cc1cc2nc(C3CCCCC3)c(Cc3ccccc3C(F)(F)F)n2c(C)c1Br,0,-1,0,2,nt,nt,nt,nt,nt
O=C(NC(=S)Nc1ccc2c(c1)OCO2)c1ccccc1,1,8.7*,2,15*,3,2,6.1*,20*,1
c1ccc(-c2csc(Nc3cccnc3)n2)cc1,1.5*,8.1*,-1,21*,1,0,7.9*,14*,1
Clc1ccc2nc(-c3ccccc3)cn2c1,1.9*,11*,2,18*,-1,2,9.7*,18*,1
CN(C)c1cccc(O)c1,0,0,2,3,0,nt,nt,nt,nt
C[C@H](O)[C@@H]1CN2CCc3c([nH]c4cccc(-c5ccccc5)c34)[C@@H]2C[C@@H]1N(C)C(=O)Nc1ccccc1,-1,-1,-1,1,nt,nt,nt,nt,nt
O=C(CCCc1ccccc1)NC12CC3CC(CC(C3)C1)C2,1.2*,8.4*,2,17*,3,1,6.9*,15*,1
COc1ccc(NC(=O)n2ncc3c(C)cccc32)cc1,0,12*,3,14*,4,1,11*,21*,1
O=C(OCn1nnc2ccccc2c1=O)c1cc(-c2ccccc2)nc2ccccc12,-2,0,0,0,0,nt,nt,nt,nt
Cc1nnc2ccc(-c3ccc(NC(=O)c4ccco4)cc3)nn12,-2,-1,0,-1,1,nt,nt,nt,nt
CCC(C(N)=NCCc1ccc(OC)c(OC)c1)c1ccccc1 (configuration not stated),-1,4,0,-1,0,nt,nt,nt,nt
CCn1c(SCC(=O)N(C(C)C)C(C)C)nnc1-c1cc2ccccc2cc1O,-2,-2,-2,-4,-1,nt,nt,nt,nt
c1ccc(CSc2nc3ccccc3[nH]2)cc1,1,8.6*,3.8*,22*,3,1,7.4*,17*,1

# Compound activity: PubChem BioAssay, The Scripps Research Institute Molecular Screening Center
